Experimental data: PubChem BioAssay (NCI)
About 83,000 compounds went through this panel and 20% of them were active in at least one assay; those are over-represented in the sample as a whole.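 Single-concentration screen, 48 h exposure, 96-well plates. Endpoint: percent growth. Below 10 = active.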 Values without a mark were called inactive. Active and inactive are the calls of the source.

Legend:
Assay in all cases: NCI-60 one-dose screen, 48 h (100 = growth as untreated, 0 = no growth, -100 = all killed)
Details in all cases: 10 µM unless noted
[1] = test system: NCI-H23 lung
[2] = test system: NCI-H226 lung
[3] = test system: NCI-H322M lung
[4] = test system: HOP-62 NSCLC
[5] = test system: NCI-H460 lung
[6] = test system: HOP-92 NSCLC
[7] = test system: NCI-H522 lung
[8] = test system: A549/ATCC NSCLC
[9] = test system: 786-0 renal
[10] = test system: COLO 205 colon
[11] = test system: DU-145 prostate
[12] = test system: K-562 leukemia
[13] = test system: MALME-3M melanoma
[14] = test system: MDA-MB-231 breast
[15] = test system: RXF 393 renal
[16] = test system: SF-268 CNS
[17] = test system: SF-295 CNS
[18] = test system: SF-539 CNS
[19] = test system: UACC-257 melanoma
[20] = test system: M14 melanoma

SMILES | growth [1] | growth [2] | growth [3] | growth [4] | growth [5] | growth [6] | growth [7] | growth [8] | growth [9] | growth [10] | growth [11] | growth [12] | growth [13] | growth [14] | growth [15] | growth [16] | growth [17] | growth [18] | growth [19] | growth [20]
COc1ccc(C(=O)/C=C/c2ccccc2)cc1S(N)(=O)=O | 79.6% | 82.5% | 71.4% | 86.9% | 53.6% | 95.7% | 76% | 65.7% | 64.6% | 98.2% | 41.7% | 7.9% (active) | 93.6% | 71.5% | 80.6% | 63.3% | 91.1% | 60.2% | 90.9% | 82.8%
NS(=O)(=O)c1ccc(C(=O)NN2C(=O)c3ccccc3C2=O)cc1 | 105% | 111% | 110% | 108% | 112% | 107% | 99.5% | 110% | 105% | 108% | 105% | 101% | 109% | 109% | 120% | 92.8% | 98.7% | 113% | 110% | 104%
COc1ccc(/C=C/C(c2cc(OC)c(OC)c(OC)c2)n2cncn2)cc1O (stereo not given) | 41.5% | 62.2% | 54.7% | 22.5% | 13.3% | 48% | 13% | 40.1% | 23.3% | 60.6% | 21% | 8.05% (active) | 54.4% | 45.5% | -16.9% (active) | 54.1% | 1.43% (active) | -4.58% (active) | 55.6% | -12.3% (active)
Cc1ccc(C)c2c1sc1nc(N3CCOCC3)c(C#N)c(=O)n12 | 76.1% | 89.6% | 107% | 94.2% | 94.9% | 71.7% | 94.8% | 98.4% | 104% | 104% | 103% | 151% | 97.1% | 92% | 114% | 88% | 61.7% | 96.4% | 112% | 92.9%
Oc1nc(NCc2ccccc2)sc1/C=C1\C=Nc2ncccc21 | 51.9% | 62.3% | 61.9% | 56.1% | 81.9% | 28.8% | 35.2% | 76.9% | 62.8% | 34.2% | 56.5% | 80.7% | 129% | 83.8% | -14.1% (active) | 52.3% | 73.7% | 23.3% | 71.3% | 80.1%
COc1ccc(N=C2NN=C(c3c[nH]c4ccccc34)CS2)cc1OC | 67.7% | 80.6% | 70% | 50.5% | 26.9% | 19.6% | -34.1% (active) | 55% | 54.8% | 57.9% | 65.9% | 36.6% | 69.3% | 55.4% | 68.6% | 56.2% | -31.9% (active) | 51.8% | 77.4% | 34%
COc1cc(C=C2C(=O)NC(=S)NC2=O)cc(CN2CCCC2)c1O | 103% | 103% | 105% | 103% | 109% | 92.8% | 96.4% | 96.6% | 102% | 120% | 113% | 108% | 108% | 111% | 103% | 99.6% | 104% | 101% | 98.8% | 109%
